# Laboratory results reported in PubChem BioAssay (NCATS).
# “And” between values parts separate entries of the source, which are not always exact repeats. Equal entries are not always repeated. Records with an inconclusive call do not appear. Where a call stands in place of a potency, no number is given. The source made the active and inactive calls. The call rests on the fitted dose curve; in most records, active means well fitted curve in the direction sought with a large enough effect; inconclusive means small, poorly fitted or top-dose-only effect, or another doubt; inactive means no such curve, though single readings can be large; an effect the other way counts as inactive or inconclusive.
# Target: Cellular tumor antigen p53 (Homo sapiens) (UniProt P04637)
# Sequence (P04637 whole entry, looked up): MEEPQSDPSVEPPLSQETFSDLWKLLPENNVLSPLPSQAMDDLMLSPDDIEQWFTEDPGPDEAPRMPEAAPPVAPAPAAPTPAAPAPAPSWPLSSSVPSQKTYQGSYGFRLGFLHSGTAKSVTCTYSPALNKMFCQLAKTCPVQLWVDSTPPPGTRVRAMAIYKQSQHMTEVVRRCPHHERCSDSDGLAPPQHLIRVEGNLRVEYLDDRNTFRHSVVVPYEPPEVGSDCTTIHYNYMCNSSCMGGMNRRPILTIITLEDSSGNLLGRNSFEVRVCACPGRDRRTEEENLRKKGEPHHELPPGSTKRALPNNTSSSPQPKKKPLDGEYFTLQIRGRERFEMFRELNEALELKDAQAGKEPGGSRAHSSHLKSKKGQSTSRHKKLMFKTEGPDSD
# Experiment: Primary qHTS for small molecule compounds that upregulate eGFP-tagged delta133p53alpha (in N-terminal) cells. (AID 2060322); further: nearly all actives have a fitted effect of over 75% in size;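 on activation: cells pre-induced with doxycycline then dosed without doxycycline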
# Details: NCI-H358 eGFP-delta133p53alpha fluorescence, 24 h; activation: active compounds read high
# How it was run: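 NCI-H358 cells pre-induced 24 h with 10 ng/ml doxycycline for eGFP-delta133p53alpha, plated dox-free and exposed 24 h at 37C to titrated compounds. Fixed, Hoechst-stained; gated GFP peak intensity by laser scanning cytometry, normalized to DMSO (0%) and 57.5 uM 5-azacytidine (100%).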
# Potency means the concentration at half of the fitted maximal effect.
Compound,activation,Potency
Cn1nccc1-c1ccccc1Oc1ccc(S(=O)(=O)Nc2nccs2)cc1C#N,3.67% (inactive),
O=C1NC(=O)C(c2cnc3ccccn23)=C1c1cn2c3c(cccc13)CN(C(=O)N1CCOCC1)CC2,,23.9 µM (active)
N#Cc1c(O)c2c(-c3ccc(-c4ccccc4O)cc3)csc2[nH]c1=O,4.35% (inactive) and -11.5% (inactive),
O=C(/C=C/c1ccc(O)cc1)OC[C@H]1O[C@@H](O/C(=C\c2ccccc2)C(=O)O)[C@H](O)[C@@H](O)[C@@H]1O,-2.29% (inactive),
CC1(C)C(=O)N2c3ccccc3C(O)(CC(C(=O)O)n3cnc4ccccc4c3=O)C2N1O (configuration not stated),16% (inactive),
CC1(C)CC[C@]2(C(=O)O[C@@H]3O[C@H](CO)[C@@H](O)[C@H](O)[C@H]3O)CC[C@]3(C)C(=CCC4[C@@]5(C)C[C@@H](O)[C@H](O)[C@@](C)(CO)C5CC[C@]43C)C2[C@@H]1O (some centres not stated),8.93% (inactive),
CC(C)c1ccc2c(c1)C(=O)CC1C(C)(C(=O)O)CCCC21C (configuration not stated),3.57% (inactive),
CNC(=O)c1ccc2c(C(=Nc3cccc(CN(C)C)c3)c3ccccc3)c(O)[nH]c2c1,-0.477% (inactive),
Cc1cc(C)c(NC(=O)N(Cc2ccc3c(c2)Cc2ccccc2-3)C2CCCCCC2)c(C)c1,15.3% (inactive),
COC(=O)c1[nH]c(=O)c2ccccc2c1-c1ccc[nH]1,-11.6% (inactive),
CCc1cc(CN2CC(C(=O)O)C2)sc1-c1noc(-c2ccc(Oc3ccccc3)cc2)n1,-2.39% (inactive),
COC(=O)Cc1cc2c(c([N+](=O)[O-])c1)N(C(=O)CC[C@H](N)C(=O)O)CC2,-7.67% (inactive),
C[C@H]1C(=O)N2c3ccccc3[C@@]3(O)C[C@@H]4C(=O)N[C@](C)(c5nc6ccccc6c(=O)n54)N1[C@@H]23,-2.29% (inactive),
C=C(C)C1CCC(C)C12CC(O)C1(C)OC1C2OC(=O)C(N)CCC(=O)O (configuration not stated),-6.11% (inactive),
CC(C)CC1(C(=O)OCc2ccc(O[C@@H]3O[C@H](CO)[C@@H](O)[C@H](O)[C@H]3O)cc2)CC(=O)OC(C(=O)O)CC(=O)OCC2OC(O1)C(OC(=O)/C=C/c1ccc(O)cc1)C(O)C2O (some centres not stated),3.05% (inactive),
COc1cccc(NC[C@@H](O)Cn2c3ccc(Br)cc3c3cc(Br)ccc32)c1,29.6% (inactive),

Compound,activation,Potency
CC(CCC1(O)OC2CC3C4CCC5CC(O[C@@H]6O[C@H](CO)[C@@H](O)[C@H](O)[C@H]6O[C@@H]6OC[C@@H](O)[C@H](O)[C@H]6O)C(O)CC5(C)C4CCC3(C)C2C1C)CO[C@@H]1O[C@H](CO)[C@@H](O)[C@H](O)[C@H]1O (some centres not stated),-5.36% (inactive),
COC(=O)c1ccc(OC(CO)C(O)c2ccc(O)c(OC)c2)c(OC)c1 (configuration not stated),9.82% (inactive),
CC1CC(=O)C2=C(O1)OC1(C)CCC3C(C)(C)C=CC(=O)C3(C)C1C2 (configuration not stated),-29.5% (inactive),
C=C1C(=O)O[C@@H]2[C@H]1CC(=O)[C@H](C)[C@@](O)(C(=O)/C=C/C)[C@H]2OC(=O)C(C)CC (some centres not stated),,5.88 µM (active)
Cc1cc(CNC(=O)c2cc(C(=O)NCc3ccc(F)c(C)c3)ncn2)ccc1F,1.67% (inactive),
COc1cc(O)cc2c1C(=O)OC(C)CCCCCCC2 (configuration not stated),1.79% (inactive),
N=c1nc2n(cc1F)C1OC(CO)C(O)C1O2 (configuration not stated),0.333% (inactive),
OC[C@H]1O[C@@H](OC[C@H]2O[C@@H](OCc3ccccc3)[C@H](O)[C@@H](O)[C@@H]2O)[C@H](O)[C@@H](O)[C@@H]1O,-3.82% (inactive),
Cc1cn2cc(CC(=O)N3CCC4(CC3)CN(Cc3ccc(-n5nccn5)cc3Cl)C4)nc2s1,-8.93% (inactive),
CC(=O)O[C@@H]1C[C@@]2(C)C(CC[C@]3(C)C2CC=C2C4CC(C)(C)CC[C@]4(C(=O)O)CC[C@]23C)C(C)(C)[C@H]1O (some centres not stated),13.4% (inactive),
CC(C)COc1ccc(CNC(=O)N(Cc2ccc(F)cc2)C2CCN(C)CC2)cc1,-15.7% (inactive),
CC(=O)OC[C@]12[C@@H](OC(=O)c3ccoc3)C[C@@H]3[C@@H](OC(C)=O)[C@]1(OC3(C)C)[C@@](C)(O)C[C@H](OC(=O)c1ccoc1)[C@@H]2OC(=O)c1ccoc1,-9.16% (inactive),
O=C(Nc1ccccc1C(=O)Nc1ccc(CCO)cc1)c1ccc([N+](=O)[O-])cc1,-29.5% (inactive),
CC1(C)C2CCC1(C)C(OC(=O)C(O)(CC(=O)O)CC(=O)O)C2 (configuration not stated),-24.4% (inactive),
CNC(C)C(=O)NC(C(=O)N1CCCC1C(=O)Nc1cccc2ncccc12)C(C)C (configuration not stated),-21% (inactive),

# Target: Aldehyde dehydrogenase, mitochondrial (Homo sapiens) (UniProt P05091)
# Experiment: qHTS for Inhibitors of the Aldehyde Dehydrogenase Family (ALDH2) Primary screen (AID 2061308); further: nearly all actives have a fitted effect of over 55% in size
# Details: ALDH2 enzyme inhibition qHTS, 1536-well; series mostly up to 56 µM
row,Compound,Potency
1,COC(=O)C1=C2Nc3ccccc3C23CCN2CCCC(C(C)O)(C1)C23 (configuration not stated),inactive
2,Cc1ccc(CNc2ncnc3ccc(-c4ccc(CO)o4)cc23)o1,inactive
3,CC1(C)CC[C@]2(C(=O)O)CC[C@]3(C)C(=CCC4[C@@]5(C)CCC(O[C@@H]6OC[C@H](O)[C@H](O)[C@H]6O[C@@H]6O[C@H](CO)[C@@H](O)[C@H](O)[C@H]6O)[C@@](C)(CO)C5CC[C@]43C)[C@@H]2C1 (some centres not stated),inactive
4,C[C@@H]1C[C@H]2O[C@@]3(O[C@@H]2C(C)(C)O)C(O)[C@@]2(C)C4CCC5C(C)(C)[C@@H](O[C@H]6OC[C@H](O)[C@@H](O)[C@@H]6O)CC[C@@]56C[C@@]46CC[C@]2(C)C13 (some centres not stated),inactive
5,H-DPPDPDRFYGMM-NH2,inactive
6,C/C(=C/CCC(CO)C1CCC2(C)C3CCC4C(C)(C)C(OC5OC(CO)C(O)C(O)C5O)CC(O)C45CC35CCC12C)COC1OC(CO)C(O)C(O)C1O (configuration not stated),inactive
7,C=C(C)C(=O)OC1CC(CO)CCC/C(CO)=C/C2OC(=O)C(=C)C21 (configuration not stated),inactive
8,COC(=O)[C@H]1[C@H]2C[C@@H]3c4[nH]c5cc(OC)ccc5c4CCN3C[C@H]2C[C@@H](OC(=O)/C=C/c2cc(OC)c(OC)c(OC)c2)[C@@H]1OC,inactive
9,CC(=O)O[C@H]1[C@H](C)[C@@H](O)[C@H]2[C@@H]1C=C(C(=O)O)[C@H]1C[C@@H]3[C@H]([C@H]21)[C@H]1C(=O)O[C@@H]2CC[C@@]3(C)O[C@]1(O)[C@@H]2C,inactive
10,Cn1nccc1-c1ccccc1Oc1ccc(S(=O)(=O)Nc2nccs2)cc1C#N,inactive
11,O=C1NC(=O)C(c2cnc3ccccn23)=C1c1cn2c3c(cccc13)CN(C(=O)N1CCOCC1)CC2,inactive
12,N#Cc1c(O)c2c(-c3ccc(-c4ccccc4O)cc3)csc2[nH]c1=O,17.8 µM (active)
13,O=C(/C=C/c1ccc(O)cc1)OC[C@H]1O[C@@H](O/C(=C\c2ccccc2)C(=O)O)[C@H](O)[C@@H](O)[C@@H]1O,inactive
14,CC1(C)C(=O)N2c3ccccc3C(O)(CC(C(=O)O)n3cnc4ccccc4c3=O)C2N1O (configuration not stated),inactive
15,CC1(C)CC[C@]2(C(=O)O[C@@H]3O[C@H](CO)[C@@H](O)[C@H](O)[C@H]3O)CC[C@]3(C)C(=CCC4[C@@]5(C)C[C@@H](O)[C@H](O)[C@@](C)(CO)C5CC[C@]43C)C2[C@@H]1O (some centres not stated),inactive
16,CC(C)c1ccc2c(c1)C(=O)CC1C(C)(C(=O)O)CCCC21C (configuration not stated),inactive
17,CNC(=O)c1ccc2c(C(=Nc3cccc(CN(C)C)c3)c3ccccc3)c(O)[nH]c2c1,inactive
18,Cc1cc(C)c(NC(=O)N(Cc2ccc3c(c2)Cc2ccccc2-3)C2CCCCCC2)c(C)c1,inactive

row,Compound,Potency
1,COC(=O)c1[nH]c(=O)c2ccccc2c1-c1ccc[nH]1,inactive
2,CCc1cc(CN2CC(C(=O)O)C2)sc1-c1noc(-c2ccc(Oc3ccccc3)cc2)n1,inactive
3,COC(=O)Cc1cc2c(c([N+](=O)[O-])c1)N(C(=O)CC[C@H](N)C(=O)O)CC2,inactive
4,C[C@H]1C(=O)N2c3ccccc3[C@@]3(O)C[C@@H]4C(=O)N[C@](C)(c5nc6ccccc6c(=O)n54)N1[C@@H]23,inactive
5,C=C(C)C1CCC(C)C12CC(O)C1(C)OC1C2OC(=O)C(N)CCC(=O)O (configuration not stated),inactive
6,CC(C)CC1(C(=O)OCc2ccc(O[C@@H]3O[C@H](CO)[C@@H](O)[C@H](O)[C@H]3O)cc2)CC(=O)OC(C(=O)O)CC(=O)OCC2OC(O1)C(OC(=O)/C=C/c1ccc(O)cc1)C(O)C2O (some centres not stated),inactive
7,COc1cccc(NC[C@@H](O)Cn2c3ccc(Br)cc3c3cc(Br)ccc32)c1,inactive
8,CC(CCC1(O)OC2CC3C4CCC5CC(O[C@@H]6O[C@H](CO)[C@@H](O)[C@H](O)[C@H]6O[C@@H]6OC[C@@H](O)[C@H](O)[C@H]6O)C(O)CC5(C)C4CCC3(C)C2C1C)CO[C@@H]1O[C@H](CO)[C@@H](O)[C@H](O)[C@H]1O (some centres not stated),inactive
9,COC(=O)c1ccc(OC(CO)C(O)c2ccc(O)c(OC)c2)c(OC)c1 (configuration not stated),inactive
10,CC1CC(=O)C2=C(O1)OC1(C)CCC3C(C)(C)C=CC(=O)C3(C)C1C2 (configuration not stated),inactive
11,C=C1C(=O)O[C@@H]2[C@H]1CC(=O)[C@H](C)[C@@](O)(C(=O)/C=C/C)[C@H]2OC(=O)C(C)CC (some centres not stated),inactive
12,Cc1cc(CNC(=O)c2cc(C(=O)NCc3ccc(F)c(C)c3)ncn2)ccc1F,inactive
13,COc1cc(O)cc2c1C(=O)OC(C)CCCCCCC2 (configuration not stated),inactive
14,N=c1nc2n(cc1F)C1OC(CO)C(O)C1O2 (configuration not stated),inactive
15,OC[C@H]1O[C@@H](OC[C@H]2O[C@@H](OCc3ccccc3)[C@H](O)[C@@H](O)[C@@H]2O)[C@H](O)[C@@H](O)[C@@H]1O,inactive
16,Cc1cn2cc(CC(=O)N3CCC4(CC3)CN(Cc3ccc(-n5nccn5)cc3Cl)C4)nc2s1,inactive
17,CC(=O)O[C@@H]1C[C@@]2(C)C(CC[C@]3(C)C2CC=C2C4CC(C)(C)CC[C@]4(C(=O)O)CC[C@]23C)C(C)(C)[C@H]1O (some centres not stated),inactive
18,CC(C)COc1ccc(CNC(=O)N(Cc2ccc(F)cc2)C2CCN(C)CC2)cc1,inactive
